# Data from PubChem BioAssay AID1347423 (Functional Genomics Laboratory (NCATS/FGL), 2020).
# In all, about 52,000 sequences went through this assay and about 210 (0.4%) were called active. Many of the other results were omitted from the sample, so actives are more common in it than they were. A number with no mark means an inactive call.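 How the source made its calls: active means gene whose silencing raises cell survival under the drug, median off-target-corrected z-score across its silencing RNAs 2 or more; inactive means the rest.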
# Assay: Resistance to Poly (ADP-Ribose) Polymerase inhibitor: Gene Identification via Genome-wide siRNA Screen
# Details: mouse BRCA2 R2336H ES cells, olaparib, CellTiter-Glo viability; active compounds read high
# Source text: The role of Poly (ADP-Ribose) Polymerase (PARP) proteins in DNA repair has been elegantly utilized for the synthetic lethality-based treatment of BRCA-deficient tumors by PARP inhibitors. PARP inhibitors are now being used for treatment of BRCA-deficient breast and ovarian cancers. […] While several mechanisms of drug resistance have been identified, majority of these tumors develop drug resistance due to unknown causes. To identified novel regulators of chemo-resistance in BRCA2-mutated cells, we performed a genome wide siRNA library screen. We have found ES cells expressing a hypomorphic allele of BRCA2 to be hypersensitive to PAPP inhibitors (such as olaparib). We used ES cells expressing a mutant allele of BRCA2 that has a single amino acid substitution at position 2336 (arginine to histidine, R2336H). The screen was conducted using an Ambion (Thermo) Silencer Mouse Genome siRNA collection. The library targets 17,575 mouse genes with 3 siRNAs per gene. TET2 (E130014J05Rik) was identified as a top candidate.
# Transfections were performed in 384 well plates (Corning 3707). Plates were coated with 0.1% gelatin in H2O overnight at ambient temperature. Gelatin solution was aspirated (BioTek EL406) and siRNAs were printed using a Bravo VPrep liquid handler integrated within a BioCel automation platform (Agilent). Cell viability was measured using CellTiter Glo (Promega). For transfections, […] of serum free media containing Lipofectamine RNAiMax […] was added to wells containing siRNA (0.8pmol). Lipid and siRNA were allowed to complex for 45 min at ambient temperature before addition of 1000 cells in DMEM, 30% FBS to yield final transfection mixtures containing 20 nM siRNA in DMEM, 15% FBS. PARPi (olaparib, AZD2281) was added 48 h post-transfection (500 nM) and viability (CellTiter Glo, Promega) was assayed 72 h later on a PerkinElmer Envision 2104 Multilabel plate reader. Ambion Silencer Select Negative Control #2 was incorporated on all screening plates (16 wells) and the median negative control value on each plate was used for normalization. An siRNA targeting Trp53 was used as a positive control. This control yielded a median protective effect of ~1.9 fold versus negative control throughout the screen. The median absolute deviation (MAD) based z-score was calculated for each siRNA. Genes were then ranked by taking the median value for all siRNAs tested against a given gene. Scores were also adjusted for seed-based off-target effects to help deprioritize likely false positives.
row,Sequence,z-score
1,GGUCUACGAGUUUAUUGCUTT against Phc1,0.722
2,GGGAUCGAUCAAUCAUAACTT against Tcfap2c,1.8
3,CAAUAACAGCGAAACAUCCTT against Scn4b,2.18
4,GGUGAAAACCCUAACAGUCTT against A130007F10Rik,0.653
5,GGCAUAAAGUUGUUUACAGTT against 3110006P09Rik,3.24 (active)
6,GGAAUCGUCUGAGAAAUUCTT against Lgmn,0.618
7,GCUACGGAACAAUCACAGCTT against Jarid1d,0.15
8,GGAAAGUGUCACCAAGUUCTT against B230359F08Rik,-0.0496
9,CCCACCUAGGUUCAUCCCATT against Fath,2.93 (active)
10,GGAGACAGAAUGCACAUUUTT against Tff3,-1.75
11,GGUCUAUACCAUCCUAUUGTT against Faim2,-1.24
12,CCAUGGAGAAUCAUGACAGTT against Slfn1,0.281
13,GGCCCACCUAUUUCAUCUCTT against Actl7b,0.808
14,GACUAGAACAACAGAAAGUTT against Vax2,1.24
15,GGACAUGACCAAAAGGCUGTT against 3110006P09Rik,2.27 (active)
16,GGUGGUCUAAGUCCUGACATT against Hmx1,-0.564
17,GCUACUAUUGUGUUCUGAATT against Drd1a,-0.386
18,GGUCAUGGUCUGAGAUUCUTT against Txnl4,0.353
19,CGAUAAUUUGGCUAAGUAUTT against Pip5k3,0.0345
20,CCCUGUCUCCCGCAUAGAATT against Itgb6,1.67 (active)
21,GGCUUUUUCCUCUACCCACTT against Trhde,0.762
22,GGAUUCGAUUCUUCCAAAATT against Peli2,-1.02

row,Sequence,z-score
1,GCUGAUUUCCAAAGAUAAUTT against Glycam1,0.301
2,GCUCGUCUAUGCUAUUUCUTT against Fath,0.81 (active)
3,GGAUUUGGCCAACUCACCCTT against Acpp,0.16 (active)
4,CCGACGUGCAUGGAGAAAATT against 1700030J22Rik,-1.71
5,CCACUUUCGCUUUACCAAUTT against C330011M18Rik,0.267
6,GGAUGAGCUCAAGAAGUCCTT against Snrpa,-1.3
7,GCCUUUUAGCUGUUCAGGATT against AI451557,-1.18
8,GGUUCCAACAAUUGUAAAGTT against Chl1,2.35 (active)
9,CCAUUCGGACCAAAGUGUATT against 4930563C04Rik,-1.48
10,CGACAUGUAAAACUAUUGUTT against BC034097,0.0442 (active)
11,GCCCUAGAUCAGGAGAUCATT against Rps17,-2.58
12,GGAAAUUCAGCAUGGAGCCTT against Vgll4,-0.472
13,GCCAUUUACAUUCCCAGGGTT against Gm741,0.238
14,CCCUCGAUCCUUUUCACCUTT against Gja4,1.09
15,GGGAAAAUGCUUUGUUGGATT against Rqcd1,1.97 (active)
16,GCCUCUUUGAUAGCAAAAGTT against Cct6a,0.0125
17,GGUUUGAAAUCAGCAUGAUTT against A530065I17Rik,-0.647
18,GGAUCUUGAAGACCAAAAATT against 9030409G11Rik,-0.527
19,GGACAAGGAUAGUAGUAAGTT against Adprt1,3.83 (active)
20,GCUUACCUUGACCAACCUCTT against Chrng,1.84 (active)
21,CCUUCUGGUGCUUUUAGAGTT against Tlm,0.431
22,GCCCAUUAUUUUCGGACUGTT against Olfr845,-2.22

row,Sequence,z-score
1,GGACUUUUGGAUAACUUAGTT against 1200008A14Rik,-0.788
2,GCUUUACCUGCUCAGAAGCTT against Olfr520,0.553
3,GGUCGGAAGAAUCUAAAGGTT against Dmp1,0.0661
4,GGGUCCCUAAGCAUGUUCCTT against Slfn10,1.48
5,GGUCAUGGAAGAAGCAAAGTT against 5730555F13Rik,2.7
6,GCUUUAGAUACGUGAUUAGTT against 5830417C01Rik,-1.26
7,GCGCAAAGGUGAAACGUAGTT against E030011O05Rik,-0.0435
8,CCUGUUUACAAGGAAUUGATT against Itgb1,0.411
9,CCAUCUUGGGUUCUGGUCATT against BC057627,-0.312 (active)
10,GCUUCUAAUUGGAGAUUGCTT against Ngfrap1,1.44
11,UCUCCUUCCUAACUUCAACTT against E030010A14,0.4
12,GCGGCAGAUCUUCGAUUUCTT against 2610200G18Rik,-0.616
13,GCUGAAAUCAGAAGCUAACTT against Casc3,0.845
14,GGUUAUUAAGAGCACUUUCTT against Catsper3,-0.553
15,GGAGUGUUUGAGAAAUACCTT against BC027342,-0.283
16,GGAAGAGGUUGAGAUCCAATT against Pogk,0.561
17,GGCCAAAUCAUGGAUGCAGTT against Comt,-1.72
18,GGAUUUUUCUUUUGAGCGATT against Figf,-0.866
19,GGUUUCUCUCUACGCUAUGTT against Nrp2,1.81
20,GGAGUCAAGUCCACAUACATT against Usp47,-0.927 (active)
21,GGACAGUGUUUACAAACUUTT against Fbxw7,0.328
22,GCUGUUGCUGGCUAUUCUGTT against 5730409G15Rik,0.298
